Laboratory results as given in ChEMBL document CHEMBL1157539, “Thousands of chemical starting points for antimalarial lead identification” (Nature, 2010).

Key:
Format in all cases: functional
Plasmodium falciparum [1] = test: GSK_TCMDC: Inhibition of Plasmodium falciparum 3D7 in whole red blood cells, using parasite LDH activity as an index of growth. Test compounds present at 2uM
Plasmodium falciparum [2] = test: GSK_TCMDC: Inhibition of Plasmodium falciparum Dd2 in whole red blood cells, using parasite LDH activity as an index of growth. Test compounds present at 2uM
HepG2 = test: GSK_TCMDC: Percent inhibition of human HepG2 cell line. Test compounds present at 10uM.

SMILES | Inhibition (Plasmodium falciparum [1]) | Inhibition (Plasmodium falciparum [2]) | Inhibition (HepG2)
Clc1cc(Cl)cc(Nc2ccnc(Nc3cc(Cl)cc(Cl)c3)n2)c1 | 99% | 73% | 11%
O=C(Nc1cccc(CN2CCCN(Cc3ccc(O)cc3)CC2)c1)c1cccc(Cl)c1.O=C(O)C(F)(F)F | 96% | 41% | 10%
COc1cc(NCCCNC(=O)c2ccc(Cl)c(Cl)c2)nc2ccccc12 | 99% | 100% | 48%
CC(C)Nc1ccc(Nc2ccnc3cc4ccccc4cc23)cc1 | 100% | 81% | 37%
O=C(NC1CCCCC1)N(Cc1cccc(-c2ccc(CNCc3ccc4c(c3)OCO4)cc2)c1)C1CCN(Cc2ccccc2)CC1.O=C(O)C(F)(F)F | 92% | 59% | 13%
CCCNCc1ccc(-c2ccc(CNC3Cc4ccccc4C3)cc2)nc1.O=C(O)C(F)(F)F | 97% | 32% | 23%
CN1CCC(NCc2cccc(-c3cccc(S(=O)(=O)NCc4ccccc4)c3)c2)CC1.O=C(O)C(F)(F)F | 100% | 6% | 57%
Cc1[nH]c2ccccc2c1C(=O)CSc1nn(-c2ccccc2)c(=S)s1 | 100% | 99% | 0%
CCCOc1ccc(N2C(N)=NC(N)=NC2(C)C)cc1.Cl | 97% | 2% | 1%
CN1CCN(CCCCCCNc2c3ccccc3nc3ccccc23)CC1.Cl | 100% | 0% | 35%
CN(C)CCNC(=O)c1ccc(-c2ccc3c(Nc4ccccc4)c(C(N)=O)cnc3c2)cc1 | 99% | 68% | 9%
COc1ccc2nccc([C@@H](O)CN3CCC(NC(=O)/C=C/c4cc(F)cc(NC(C)=O)c4)CC3)c2c1 | 97% | 49% | 7%
COc1cc(-c2ccc(-c3cnc(N)nc3OC)[nH]2)cc(OC)c1OC | 100% | 54% | 0%
COc1cc2nc(N3CCC(CNCc4ccc(-c5ccc(C(F)(F)F)cc5)cc4)CC3)nc(N)c2cc1OC | 99% | 100% | 99%
O=C(Nc1cccc(CN2CCCN(Cc3ccc4c(c3)OCO4)CC2)c1)c1ccc(Cl)c(Cl)c1.O=C(O)C(F)(F)F | 92% | 10% | 34%
O=C(/C=C/c1ccc(Cl)c(Cl)c1)NCCCCCN1CCC(NC(=O)Nc2ccc(C(F)(F)F)cc2)CC1 | 94% | 34% | 58%
Cc1cc(N[C@@H](Cc2ccccc2)C(=O)NCc2cccc(F)c2)nc(NCCCOC(C)C)n1.O=C(O)C(F)(F)F | 100% | 94% | 10%
CCN(c1cc(C)nc(Nc2ccc(Cl)cc2)n1)[C@H]1CCN(Cc2ccccc2)C1 | 94% | 31% | 46%
CC(C)CN1CCN(CCNc2c3ccccc3nc3ccccc23)CC1 | 97% | 79% | 26%
O=C(Nc1cccc(CN2CCCN(Cc3cccc(F)c3)CC2)c1)c1ccc(Cl)c(Cl)c1.O=C(O)C(F)(F)F | 85% | 6% | 28%
CCOc1ccccc1NC(=O)C(Sc1nc(C)cc(C)c1C#N)c1ccccc1 (centres undefined) | 99% | 98% | 0%
COc1ccc(-c2ccc(NC(=O)c3ccc(Cl)cc3)cc2)cc1CN1CCCN(C)CC1.O=C(O)C(F)(F)F | 93% | 61% | 27%
Cc1cccc(-c2nn(-c3ccccc3)c3[nH]c(=O)c(CNC4CCCC4)cc23)c1 | 98% | 97% | 18%
Oc1ccc2ccccc2c1C=NNc1nc(=Nc2ccccc2)[nH]c(=Nc2ccccc2)[nH]1 | 99% | 73% | 55%
COc1ccc(CN2CCC(CNCCc3ccccc3Oc3ccccc3)CC2)cc1.O=C(O)C(F)(F)F | 85% | 56% | 99%
COc1ccc(Nc2nccc(-c3c(-c4cccc(NC(=O)c5c(F)cccc5F)c4)nn4ccccc34)n2)cc1Cl | 95% | 71% | 61%
COc1ccc2nc(C)cc(Nc3ccc(Oc4ccc(Cl)c5ccccc45)c(Cl)c3)c2c1 | 100% | 100% | 83%
COc1ccc(CC(Cc2ccc(OC)cc2)NCC(O)c2cccc(Cl)c2)cc1 (centres undefined) | 100% | 98% | 11%
